# Source: PubChem (National Center for Advancing Translational Sciences (NCATS))
# Shown are actives, neighbours in structure and some others; about 7.8% of the full set was active somewhere.
# HCV inhibitor: HCV inhibition; Potency, µM (series often up to 41.8 µM), without a hit: at the top dose activity change, negative = inhibition, actives largely listed as inhibitors; 3.4% of 340,000 active; Huh7.5.1 HCVcc-Cre infection, luciferase reporter, 44 h; active means well fitted inhibition curve with a large enough effect; inconclusive means small, poorly fitted or top-dose-only effect, or another doubt; inactive means no such curve, though single readings can be large or run the other way; further: potency means the concentration at half of the fitted maximal effect
#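 HCVcc-Cre virus at an moi near 0.5 was added right after compound to cells cultured 4 h from seeding (1,000 cells/well). Luciferase activity was determined 44 h later, 15 min after substrate addition at RT.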
# Vaccinia Venus: inhibitors of vaccinia virus (Venus reporter); Potency, µM (series often up to 36.5 µM), without a hit: top-dose activity change, negative = inhibition, most hits filed as inhibitors; Vaccinia virus Venus reporter expression, fluorescence; 0.46% of 330,000 active; calls by dose curve; tested in A549 cells; further: potency means the concentration at half of the fitted maximal effect; nearly all actives have a fitted effect of over 30% in size
# HCMV antiviral: human cytomegalovirus inhibition. HFF cells, HCMV-luciferase reporter, 72 h; stronger effect = lower value. 4.5% of 410,000 active. activity change, negative = inhibition, % at 57.5 µM; in the data active means activity change below about -60%; inconclusive means no clear call, values can overlap the other calls; inactive means above about -39%
#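 After 16 h attachment at 37C, HFF cells received test compound and HCMV-luciferase (1 PFU/cell); reporter luminescence read 72 h later, data normalized against buffer-only and known inhibitor Salinomycin.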
# Marburg entry inh: inhibitors of Marburg virus binding or cell entry | Marburg virus pseudotyped entry inhibition, cell reporter | Potency, µM (top dose mostly 37.8 µM), without a hit: at the highest dose activity change, negative = inhibition, actives largely listed as inhibitors | 1.8% of 300,000 active | AID 540276; calls by dose curve; tested in HEK293 cells; further: potency means the concentration at half of the fitted maximal effect
# Lassa entry inh: blocks Lassa virus binding to or entry into cells | Lassa virus pseudotype entry inhibition, cell reporter | Potency, µM (highest dose often 37.9 µM), for inactives: top-dose activity change, negative = inhibition, hits mostly inhibitors | 1.2% of 300,000 active; calls by dose curve; tested in HEK293 cells; further: potency means the concentration at half of the fitted maximal effect; nearly all actives have a fitted effect of over 50% in size
# Vaccinia mCherry: vaccinia inhibition (mCherry reporter). Vaccinia virus mCherry reporter infection, fluorescence. Potency, µM (doses to about 36.5 µM), inactives show at the top dose activity change, negative = inhibition, usual class: inhibitors. 0.63% of 310,000 active. AID 720579; calls by dose curve; tested in A549 cells; further: potency means the concentration at half of the fitted maximal effect; nearly all actives have a fitted effect of over 35% in size
# Active calls of the source: *; i = inactive; ? = inconclusive; . = not tested or not shown; [ ] = dose if it differs, or a comment. On the % scale 0 is the no-effect control and ±100 the full control effect.
SMILES,HCV inhibitor,Vaccinia Venus,HCMV antiviral,Marburg entry inh,Lassa entry inh,Vaccinia mCherry
CCc1ccc2[nH]c3nc(N/N=C/c4ccc(O)cc4O)nnc3c2c1,?,-24.8%,-75.6*,3.55µM*,?,1.78µM*
CC(C)=CC(O)C/C(C)=C/COc1ccc2ccc(=O)oc2c1 (stereo not given),?,10µM*,12.2,.,.,10µM*
COc1ccc(CCNc2oc(/C=C/c3cc(OC)c(OC)c(OC)c3)nc2C#N)cc1OC,.,-12.8%,124.8,?,-1.9%[46.1 µM],-14.4%
CN(Cc1ccccc1)C(=O)c1cccc(NC(=O)Cc2cccc(NC(=O)C3CCN(C(=O)C4CC4)CC3)c2)c1,?,-3.5%,4.0,.,.,-14.6%
COc1ccc(/C=C/C(=O)CCC(=O)O)cc1,10.8%,0.7%,-20.2,4.9%[46.1 µM],19.4%,i
Cc1cc(NC(=O)CSCC(=O)Nc2ccc(Cl)c(C(F)(F)F)c2)no1,-1.9%,-12.1%,-30.7,-13.2%[46.1 µM],11.9%,-17.6%
COc1cccc(CNCCSc2nnnn2C)c1OCc1ccc(Cl)cc1Cl,.,-15.5%,-60.6*,?,?,i
CCOc1cc(/C=N/O)ccc1OCc1ccc(F)cc1,7.08µM*,-22.3%,-30.4,?,4.7%,i
CCn1c(=O)cc(SCC(=O)NCc2ccc(C)cc2)c2ccccc21,-26.4%,-3.3%,8.8,-2.3%[46.1 µM],-13.8%[46.1 µM],-8.8%
COc1ccc(CCNC(=O)c2cnc3ccc(C)cn3c2=O)cc1OC,.,-7.4%,5.9,2.0%[46.1 µM],.,-12.0%
Cc1ncc(CO)c(CNc2ccc(Oc3ccccc3)cc2)c1O,11.2µM*,-8.9%,-70.1*,-26.5%[46.1 µM],?,?
C[C@]12CC(O)C3C(CCC4=CC(=O)CC[C@@]43C)C1CCC2c1csc(-c2ccccc2)n1 (stereo not given in full),?,-29.8%,-75.8*,.,.,-6.7%
O=C(NC(=S)NNC(=O)c1ccccc1O)c1ccc([N+](=O)[O-])cc1,?,-9.7%,-70.4*,.,.,-8.6%
O=C(O)CCSc1nnc(-c2ccc(Cl)cc2Cl)o1,.,-3.8%,-76.3*,?,?,-4.7%
Cc1ccc(C(=O)NCc2ccc(N3CCN(C(=O)OC(C)(C)C)CC3)cc2)cc1,-2.7%,-7.2%,-33.8,1.5%,4.9%,i
O=C1OCc2ccc(NC(=O)c3ccccc3C(=O)O)cc21,2.3%,.,11.3,.,.,.
CCOC(=O)c1c(C)n(C)c2ccc(O)c(CN3CCC(C)CC3)c12,?,-10.6%,.,11.2µM*,?,-23.0%
CCc1nc(NCc2ccccn2)c2oc3ccccc3c2n1,?,?,-63.3*,?,-23.9%,.
CCOCCCNC(=O)C1CCN(c2nc3ccc(Cl)cc3[nH]2)CC1,.,-6.2%,0.0,.,0.8%[46.1 µM],i
COc1ccc(-c2oc3cc(OC)c(O)c(OC)c3c(=O)c2OC)cc1O,8.91µM*,?,-37.0,.,.,?
CCN1CCN(c2ccc(NS(=O)(=O)c3c(C)nc4sccn4c3=O)cc2Cl)CC1,.,-11.3%[7.34 µM],-68.0*,?,-25.2%[46.1 µM],-16.1%[7.34 µM]
CC1=CN2C(=N)/C(=C/c3ccc([N+](=O)[O-])o3)C(=O)N=C2S1,11.4%,108.7%,-95.8*,?,-14.2%,52.9%
CCOC(=O)c1sc(NC(=O)CSc2nc3ccccc3o2)c(C(=O)OCC)c1C,6.8%,-13.9%,37.5,?,23.6%,i
Cc1ccc(S(=O)(=O)N(C)C)cc1NC(=O)C(C)N(C)Cc1sccc1C (stereo not given),7.08µM*,?,-61.5*,?,.,?
CCS(=O)(=O)c1ncc(Cl)c(C(=O)N2CCN(c3cccc(Cl)c3)CC2)n1,.,-19.4%[7.34 µM],-100.6*,5.62µM*,?,-13.2%[7.34 µM]
SMILES,HCV inhibitor,Vaccinia Venus,HCMV antiviral,Marburg entry inh,Lassa entry inh,Vaccinia mCherry
O=C(NNc1c2ccccc2nc2ccccc12)c1ccccc1Cl,4.47µM*,.,-25.3,.,.,.
CC(C)(C)c1cccc(/C=N\O)c1O,.,.,.,-0.4%,.,.
CC(CNC(=O)Cn1c(-c2cccs2)cc2ccccc21)c1ccccc1 (stereo not given),.,-6.2%,0.0,.,-5.6%[46.1 µM],-19.5%
Cc1ccc2nc(N(CCCN(C)C)C(=O)c3ccc(Br)s3)sc2c1,10µM*,-23.8%,0.0,?,?,-1.0%
Cc1ccc(N(C(=O)c2csnn2)C(C(=O)NC2CCCC2)c2ccccn2)c(C)c1 (stereo not given),-4.9%,-4.3%,-13.9,-13.4%[46.1 µM],.,2.4%
CC(C)C[C@H]1CN([C@@H](CC(C)C)CN2CCCC2CN2C(=S)NC[C@@H]2Cc2ccc(O)cc2)C(=S)N1CCc1ccccc1 (stereo not given in full),?,-13.1%,-80.2*,.,.,-17.5%
Clc1cc(Br)ccc1OCCOCCN1CCCC1,?,.,9.1,.,.,.
CCCCCc1c(CC)ncn1CCc1ccccc1OC,.,-19.5%,-110.2*,.,.,-17.1%
COc1cc(OC)cc(-c2c(C#Cc3ccsc3)c3cc(-c4cccc5[nH]cc(C=O)c45)ccc3n2C)c1,10µM*,-8.4%,-1.5,.,.,i
Cc1onc(-c2ccccc2[N+](=O)[O-])c1-c1ccccc1[N+](=O)[O-],.,.,-8.3,.,.,.
Cc1nn(-c2ccccc2)c(C)c1/C=N/NC(=O)CSc1nnc(-c2ccccc2)n1-c1ccc(Cl)cc1,?,-7.5%,-16.4,?,?,-6.9%
O=C(O)[C@@H]1CN[C@@H](C(=O)O)C1,.,-11.8%,.,.,.,-13.8%
COc1ccccc1C1CN(Cc2c(C)nc3sccn23)Cc2ccccc2O1 (stereo not given),.,1.1%,.,.,.,-12.3%
Cc1cccc(N2CCN(S(=O)(=O)c3ccc(-c4cc(C(F)(F)F)on4)s3)CC2)c1C,.,-8.8%,-22.4,.,4.4%[46.1 µM],i
CS(=O)(=O)CCC(C(=O)Nc1cccc(C(F)(F)F)c1)N1Cc2ccccc2C1=O (stereo not given),.,-4.9%,-19.8,.,9.4%[46.1 µM],-0.8%
CCOC(=O)C1=C(CCc2ccccc2)NC(=O)NC1c1ccc(Br)cc1 (stereo not given),-4.7%,-23.8%,-13.8,.,.,-1.2%
COc1ccc(-c2c(C#Cc3ccsc3)c3cc(-c4ccc5c(c4)OCO5)ccc3n2C)cc1,-10.9%,-1.4%,-71.2*,.,.,i
CC(=O)c1ccc(-n2cc(-c3ccc(C(C)(C)C)cc3)[n+]3c2SCCC3)cc1,-3.0%,-10.1%,-98.3*,?,?,-8.0%
C=CCN1CC[C@]23c4c5ccc(O)c4OC2C(=O)CC[C@@]3(O)C1C5 (stereo not given in full),2.51µM*,-14.4%,-31.1,.,.,i
Cc1cc(C(=O)CSc2nnnn2C)c(C)n1CCc1ccc(Cl)cc1,-9.4%,-4.8%,37.6,-2.6%[46.1 µM],-14.1%,-12.4%
O=C(Nc1ccc(C(F)(F)F)cc1)c1cc(-c2cccnc2)nc2ccc(Br)cc12,-1.5%,.,?,?,-3.3%,.
O=C(CNC(=O)c1cccs1)c1ccc(F)cc1,-2.5%,-2.6%,-75.2*,?,-21.6%,-16.8%
